Screens (PubChem)
NOMO-1 viab = STK33 inhibitor candidate reducing NOMO-1 cell viability; inhibition, % (concentration not given with the values); NOMO-1 AML viability, CellTiter-Glo luminescence, 72 h; AID 2330; 37,000 tested, 7.5% active; in the data active means inhibition above about 80%; inconclusive means no clear call, values can overlap the other calls
STK33 inh = human STK33 kinase inhibition; Q9BYT3; ADP-Glo luminescence, MBP substrate; inhibition, % at 12.5 µM; 27,000 tested, 0.44% active; AID 2322; in the data active means inhibition above about 20%; inconclusive means no clear call, values can overlap the other calls
Target sequence (Q9BYT3 whole entry, looked up): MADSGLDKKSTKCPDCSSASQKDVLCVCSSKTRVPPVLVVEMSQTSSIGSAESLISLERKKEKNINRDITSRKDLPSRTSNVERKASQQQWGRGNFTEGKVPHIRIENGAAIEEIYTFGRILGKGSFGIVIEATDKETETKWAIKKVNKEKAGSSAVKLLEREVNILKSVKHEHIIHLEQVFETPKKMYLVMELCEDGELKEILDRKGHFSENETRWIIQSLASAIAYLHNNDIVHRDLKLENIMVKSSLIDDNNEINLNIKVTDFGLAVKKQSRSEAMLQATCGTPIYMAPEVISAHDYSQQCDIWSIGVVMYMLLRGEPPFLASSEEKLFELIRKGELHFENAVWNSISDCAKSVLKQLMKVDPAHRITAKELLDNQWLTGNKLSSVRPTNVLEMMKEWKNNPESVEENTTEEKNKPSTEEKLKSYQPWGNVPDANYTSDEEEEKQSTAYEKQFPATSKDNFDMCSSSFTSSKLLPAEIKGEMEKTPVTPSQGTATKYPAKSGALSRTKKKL
PD-1 reversal = reversal of PD-1 mediated T-cell inhibition. activation, % (no concentration beside the values). primary human CD4 T cells, PD-L1 beads, CellTiter-Glo 96 h. 29,000 tested, under 10 active; call rule not given here;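 further: 0% = median vehicle wells and 100% = positive control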
* hit, by the source's call; ? = inconclusive; . = not tested or not shown. Shown is part of a subset that was picked to be rich in hits.

SMILES	NOMO-1 viab	STK33 inh	PD-1 reversal
O=c1c(O)c(-c2ccc(O)c(O)c2)oc2cc(O)cc(O)c12	57.9	38.3*	2.8
COc1ccc(S(=O)(=O)N(C)C[C@H]2Oc3c(NC(=O)Nc4ccc(C(F)(F)F)cc4)cccc3C(=O)N([C@H](C)CO)C[C@@H]2C)cc1	?	.	0.4
COc1ccc(CNCc2cccc(OC)c2)cc1	-9.4	.	-0.2
CCCc1cc(=O)[nH]c(Nc2nc(C)c3cc(OC)ccc3n2)n1	10.6	-7.2	0.9
O=C(COc1nc(-c2cccs2)cc(C(F)(F)F)n1)Nc1ccc(Cl)cc1Cl	9.0	4.6	-0.7
CCNS(=O)(=O)c1cc(-c2nnc(Nc3ccc(NC(C)=O)cc3)c3ccccc23)ccc1C	9.7	1.1	4.8
Cc1cccc(NC(=O)CSc2nnc(-c3ccco3)n2-c2ccccc2)c1C	12.0	0.5	.
COc1ccc(S(=O)(=O)N(C)C[C@H]2Oc3c(NC(=O)Nc4ccc(C(F)(F)F)cc4)cccc3C(=O)N([C@@H](C)CO)C[C@@H]2C)cc1	112.3*	.	2.0
COc1ccc(S(=O)(=O)Nc2ccc3c(c2)CC(=O)N([C@@H](C)CO)C[C@H](C)[C@H](CN(C)Cc2ccc(Oc4ccccc4)cc2)O3)cc1	27.7	4.5	4.3
CC(C)OC(=O)CSc1nc(-c2cccs2)cc(C(F)(F)F)c1C#N	40.3	0.0	-1.1
COc1cc(OC)c(NC(=O)CSc2nc3ccc([N+](=O)[O-])cc3s2)cc1Cl	17.6	3.1	-1.9
COc1cc(OC)c(NC(=O)CCN2C(=O)c3ccccc3C2=O)cc1Cl	-26.1	2.2	2.3
CC1(C)CC(O)CC2(C)OC(=O)C=C12 (stereo unspecified)	37.3	-3.7	2.1
CC(C)NC(=O)Nc1cccc2c1O[C@H](CN(C)Cc1ccc(Cl)c(Cl)c1)[C@@H](C)CN([C@@H](C)CO)C2=O	54.1	.	-2.8
C[C@H](CO)N1C[C@H](C)[C@H](CN(C)Cc2ccc(Cl)c(Cl)c2)Oc2ccc(NS(=O)(=O)c3ccc(Cl)cc3)cc2C1=O	60.4	3.0	-0.7
COc1cc(C2CC(=O)c3c(O)cc(O)cc3O2)ccc1O (stereo unspecified)	-22.5	4.4	-1.8
COC(=O)C(Cc1c[nH]c2ccccc12)NC(=O)C(NC(=O)C(C)NC(=O)/C=C/C(=O)O)C(C)c1c[nH]c2ccccc12 (stereo unspecified)	7.0	153.9*	-1.1
Clc1ccc(COc2ccccc2CNc2ncn[nH]2)c(Cl)c1	30.3	0.8	.
C[C@@H]1CN([C@@H](C)CO)C(=O)c2cc(NS(=O)(=O)c3ccccc3)ccc2O[C@@H]1CN(C)Cc1ccc(Cl)c(Cl)c1	103.3*	1.4	-1.6
CN(CCOC(=O)c1ccc(Cl)cc1)c1ncc(C(F)(F)F)cc1Cl	-6.2	-0.9	2.3
O=C(NCc1ccccn1)c1ccccc1O	-22.9	-4.8	2.1
COc1ccc(OC)c(NC(=O)CSc2nc(-c3ccccc3)nc3c2COC(C)(C)C3)c1	39.4	-1.0	-4.2
Cc1ccc(S(=O)(=O)Nc2ccc3c(c2)C(=O)N([C@H](C)CO)C[C@H](C)[C@@H](CN(C)Cc2ccc(Cl)c(Cl)c2)OCCCC[C@@H](C)O3)cc1	65.8	5.5	.
Cc1ccc(S(=O)(=O)Nc2cccc3c2O[C@@H](CN(C)Cc2ccc(C(=O)Nc4ccccc4N)cc2)[C@@H](C)CN([C@@H](C)CO)C3=O)cc1	133.8*	.	-1.2
CC1(C)CC(=O)C(C=NC(CO)(CO)CO)=C(O)C1	20.7	.	0.7
SMILES	NOMO-1 viab	STK33 inh	PD-1 reversal
O=[N+]([O-])c1ccc(CSc2nnc(-c3ccccn3)n2-c2ccccc2)cc1	7.4	-0.5	0.1
CCOc1ccccc1NC(=O)CSc1cc(C)c2cccc(C)c2n1	19.7	1.0	-3.8
CC(C)NC(=O)Nc1ccc2c(c1)C(=O)N([C@H](C)CO)C[C@H](C)[C@H](CN(C)Cc1ccc(-c3ccccc3)cc1)O2	5.0	.	-0.2
O=S(=O)(Nc1ncccn1)c1ccc(NC(=S)Nc2ccc(F)c(Cl)c2)cc1	1.3	-2.1	2.3
C[C@@H]1CN([C@@H](C)CO)C(=O)c2cc(NC(=O)Nc3ccc(C(F)(F)F)cc3)ccc2O[C@@H]1CN(C)C(=O)NC1CCCCC1	107.4*	0.7	-4.3
COc1ccc(CC(N)C(=O)N[C@H]2[C@@H](O)[C@H](n3cnc4c(N(C)C)ncnc43)O[C@@H]2CO)cc1 (stereo partly specified)	97.8*	-0.3	-25.4
COc1ccc(CCNC(=O)c2cc3cc(Br)cc(OC)c3oc2=O)cc1OC	3.6	-4.6	-0.4
COc1ccc(S(=O)(=O)Nc2cccc3c2O[C@@H](CN(C)Cc2ccc(C(=O)Nc4ccccc4N)cc2)[C@H](C)CN([C@H](C)CO)C3=O)cc1	71.9	.	-1.6
CC1=CC(C)C2(COC(=O)Nc3ccccc3)COC(c3cccnc3)C1C2C (stereo unspecified)	104.7*	.	-0.5
C=C(C(=O)O)[C@H]1C=C2[C@@H](C)[C@@H](O)[C@H](O)C[C@]2(C)CC1	2.7	-3.2	0.6
C[C@@H]1CN([C@@H](C)CO)C(=O)c2cc(NC(=O)Nc3ccc(F)cc3)ccc2O[C@H]1CN(C)Cc1ccc(C(F)(F)F)cc1	113.1*	7.8	-3.3
C[C@@H]1CN([C@H](C)CO)C(=O)Cc2cc(NC(=O)CCCCCC(=O)Nc3ccccc3N)ccc2O[C@H]1CN(C)Cc1ccc(C(F)(F)F)cc1	114.3*	.	0.7
O=C(CCN1C(=O)C2C3C=CC(C3)C2C1=O)Oc1cccc2cccnc12 (stereo unspecified)	113.3*	-0.9	-12.6
CCOC(=O)C1CCN(S(=O)(=O)Cc2ccccc2)C1=O (stereo unspecified)	112.0*	1.2	-0.4
C[C@H]1CN([C@@H](C)CO)C(=O)c2cccc(NS(=O)(=O)c3ccc(Cl)cc3)c2O[C@H]1CN(C)Cc1ccc(C(=O)Nc2ccccc2N)cc1	117.7*	.	-1.3
COC(=O)[C@]1(Cc2ccccc2N=[N+]=[N-])N=C(c2ccc(OCCCO)cc2)O[C@@H]1c1ccccc1N=[N+]=[N-]	.	5.1	.
C=C(CC[C@@H](C)[C@H]1CCC2(C)C3=C(C[C@H](O)[C@]12C)[C@@]1(C)CC[C@@H](OC(=O)CC(=O)O)C(C)(C)C1CC3)[C@@H](C)C(=O)O (stereo partly specified)	.	-6.5	.
CN1CCN(c2ncc3c(=S)[nH]c(=S)[nH]c3n2)CC1	5.3	.	0.2
C[C@@H]1CN([C@@H](C)CO)C(=O)c2cc(NS(=O)(=O)c3ccc(Cl)cc3)ccc2O[C@H]1CN(C)Cc1ccc(C(F)(F)F)cc1	107.1*	5.5	-1.5
CC(O)c1nc2ccccc2n1CCOc1ccc(F)cc1 (stereo unspecified)	11.0	0.5	.
COc1ccc(CCNC(=S)NC2CC2)cc1OC	10.5	.	1.2
O=C(CCCOc1ccc(Cl)cc1Cl)Nc1ccc2c(c1)OCCO2	9.5	.	-0.4
CCOC(=O)c1c(N(C)C)ccc(C2C=CNC(=O)N2)c1C (stereo unspecified)	23.8	.	0.3
CC(=O)C(C#N)C(=O)Nc1cc(Br)ccc1Br (stereo unspecified)	-22.4	22.1*	.
COc1ccc2c(c1)C(O)(CC(=O)c1ccc3ccccc3c1)C(=O)N2 (stereo unspecified)	24.6	-3.3	2.0
C[C@H](CO)N1C[C@H](C)[C@@H](CN(C)Cc2ccc(Cl)c(Cl)c2)Oc2ccc(NS(=O)(=O)c3ccc(F)cc3)cc2C1=O	35.1	.	-3.2
C[C@@H]1CN([C@@H](C)CO)C(=O)c2cc(NC(=O)Nc3cccc4ccccc34)ccc2O[C@@H]1CN(C)Cc1ccc(Cl)c(Cl)c1	93.3*	14.4	-3.6
Cc1ccc(NC(=O)C(C)n2cc([N+](=O)[O-])cn2)cc1C (stereo unspecified)	2.8	-1.1	-1.5
